Bioassay records: PubChem, National Center for Advancing Translational Sciences (NCATS)
Pf Dd2 growth – Plasmodium falciparum Dd2 growth inhibition; AID 1347417; P. falciparum Dd2 growth, SYBR Green, 72 h; 120,000 tested, 4.3% active; Potency, µM (top dose mostly 28.9 µM), usual class: inhibitors; active means well fitted inhibition curve with a large enough effect; further: nearly all actives have a fitted effect of over 65% in size
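Infected erythrocytes (Dd2, 0.3% parasitemia, 2.5% hematocrit final) are added to compound in RPMI-1640/Albumax II medium, grown 72 h at 37C in low oxygen, then lysed with saponin/Triton-X containing SYBR Green and read by fluorescence.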
Of the large screens only hits and unclear results are named; the others gave an inactive call. The sample as a whole holds a higher share of hits than the screen did.

Cc1cccc(C)c1NC(=O)Cn1c(=O)n(CC2CCC(C(=O)NCCc3ccccc3)CC2)c(=O)c2ccccc21 (stereo unspecified)	none
CC(C)n1nc(OC(C)(C)C(=O)NC2CC2)c2cc(CN3CCOCC3)ccc21	none
O=C(NCc1ccncc1)c1nc(-c2cccnc2)c2cnccn12	none
O=C(NC[C@H]1OC[C@@H](NCc2cnc[nH]2)[C@@H]1O)C1CCCC1	none
COc1ccc(CCc2nc3nccc(-c4ccc(OC)c(OC)c4)n3n2)cc1	Pf Dd2 growth 12.6µM
O=[S+]1([O-])NC2(CCN(CC3CCCCC3)CC2)CNc2ccccc21	none
Cc1ccc2nc([C@H]3CCN(Cc4cccs4)C3)[nH]c2c1	none
COc1c(C)cc(C)cc1CN1CCC2(CC1)C(C(=O)O)CC(=O)N2C (stereo unspecified)	none
Cc1ccc(C(=O)NC[C@H]2O[C@@H](CC(=O)N3CCc4ccccc43)[C@H](O)[C@@H]2O)cc1	none
CCC1c2nccn2CCCN1C(=O)Cn1c(=O)oc2ccccc21 (stereo unspecified)	Pf Dd2 growth 13µM
Cc1nnc(N2CC[C@H](N3CCOCC3)[C@H](CCC(=O)O)C2)c2ccccc12	none
CN(Cc1ccc2c(c1)OCO2)Cc1cc2n(n1)CCNC2	none
CC1(c2cccnc2)N(Cc2ccccc2)C(=O)OC12CCN(C(=O)COc1ccccc1)CC2 (stereo unspecified)	Pf Dd2 growth 6.3µM
Cc1ccc(N(CC(=O)Nc2ccc(OC(F)(F)F)cc2)S(=O)(=O)c2c(C)noc2C)cc1	none
CCOC(=O)c1cccc(Nc2c3c(nc4ccccc24)CCC3)c1	Pf Dd2 growth 10µM
C[C@H]1[C@@H]2[C@@H](O)C([C@H](C)C(=O)NCc3ccc(F)cc3)CC[C@@]2(C)CC[C@@H]1NC(=O)c1cnccn1 (stereo partly specified)	Pf Dd2 growth 8.91µM
CC(=O)NC1CCN(c2nc(-c3cccnc3)nc3c2cnn3C)C1 (stereo unspecified)	none
COc1cc(F)ccc1-c1cn(C)c(=O)n2cc(CN3CCOCC3)nc12	none
Cc1cc(C)cc(N2C(=O)CSC23C(=O)N(CC(N)=O)c2ccccc23)c1 (stereo unspecified)	none
Cc1cccc(-n2ncc(C(=O)NCc3ccco3)c2C2CCN(C(=O)OC(C)(C)C)CC2)c1	Pf Dd2 growth 11µM
Cc1cccc(NC(=O)C(=O)NCC(c2ccc3c(c2)OCO3)N2CCN(C)CC2)c1C (stereo unspecified)	none
CC(=O)Nc1ccc(NC(=O)c2cccc(CN3CCCC(C#N)C3)c2)cc1 (stereo unspecified)	none
O=C(c1cc(F)ccc1F)N1CCC[C@H]1c1nc(-c2ccccc2)no1	none
Cc1c(NC(=O)c2ccc(N3CCC(C)CC3)c([N+](=O)[O-])c2)cccc1-c1nc2ccccc2o1	none
Cc1ccccc1[C@H]1C[C@@H](O)[C@@H](O)[C@@H]1NS(=O)(=O)c1ccc(C#N)cc1	none
CC1(c2ccccc2)N(Cc2ccccc2)C(=O)OC12CCN(Cc1cccnc1N)CC2 (stereo unspecified)	none
COc1cccc(-c2nnc(SCC(=O)N(C)C3CCCCC3)o2)c1	none
CCCCCC(=O)Nc1nc2c(s1)C[C@@H]1[C@](C)(CO)[C@H](O)CC[C@@]1(C)[C@@H]2CC(=O)NCc1cccnc1	none
COc1ccc(NC(=O)c2cc3c(N(C)Cc4ccccc4)nc(C)cn3n2)cc1OC	none
COCC(=O)Nc1ccc(-c2noc([C@@H]3CCCN3Cc3ncc[nH]3)n2)cn1	none
CCOC(=O)c1cccc(NC(=O)CCc2nc3cccnc3n2-c2ccccc2)c1	none
CCN1CCCC1CNC(=O)Cn1nc2c(cc1=O)CCCC2 (stereo unspecified)	none
CC(C)c1nc2c(NC(=O)c3cccc(Br)c3)cccn2n1	Pf Dd2 growth 3.2µM
Cc1ccc(C)c(NC(=O)N2CCCC(Cn3cnc4cccnc43)C2)c1 (stereo unspecified)	none
O=C(Nc1cccc(-c2nnc3n2CCCC3)c1)c1ccccn1	none
CCN(CC)Cc1cc(C(=O)N[C@H](c2cccs2)C2CC(O)C2)c(C)o1 (stereo partly specified)	none
Cc1c(C(=O)OCC2CCCCC2)[nH]c2c1C(=O)CC(c1ccc(F)cc1)C2 (stereo unspecified)	none
CC(=O)N1CCc2nc(C(C)C)nc(-c3ccc(O)cc3)c2CC1	none
CN(CC1CCN(CCc2cccc(F)c2)CC1)C(=O)[C@@H](N)Cc1cnc[nH]1	none
CCOc1ccc(C(=O)N2CCCN(c3cc(-c4ccc(Cl)cc4)[nH]n3)CC2)cc1	none
Cc1ncc(CO)c(CN2CCC3(CC2)Cc2ccccc2CNC3=O)c1O	none
COc1cc(=O)n2c(c1C(=O)Nc1cccc(F)c1C)CCCC2	none
O=C(NC1CCCCC1)C1CN(S(=O)(=O)c2cc(F)cc(F)c2)CC12CCOCC2 (stereo unspecified)	none
Cc1nc(-c2ccc(F)cc2)n(CC(=O)NCc2ccc(F)cc2)c(=O)c1CCO	none
O=C(N[C@@H]1CN(Cc2c(F)cccc2Cl)C[C@H]1CO)C1CC1	none
CC(C)N1CCOC[C@H]1c1ncc(-c2ccc(OC(F)(F)F)cc2)[nH]1	none
Cc1ccc2c(CN3CCN(c4ccc(Cl)cc4)CC3)cc(=O)oc2c1	none
Cn1c(=O)c2c(-c3ccccc3)n(CCCO)cc2n(C)c1=O	none
CC(=O)N1CCc2cc(S(=O)(=O)CCC(=O)N3CCC(Cc4nncn4CC4CC4)CC3)ccc21	none
COc1cccc(CNC(=O)C2CN(c3cccc(Cl)c3)C(=O)N2)c1 (stereo unspecified)	none
CCN(CC)c1cc(C)c2cc(NC(=O)c3cc(OC)cc(OC)c3)ccc2n1	none
c1ccc2c(c1)CCN2c1nccnc1OC1CCNC1 (stereo unspecified)	Pf Dd2 growth 7.9µM
CN(C)c1ccc(CN2CCc3nc(N4CCN(c5ccccn5)CC4)ncc3C2)cc1	Pf Dd2 growth 13µM
